# Columns and labels:
# Assay in all cases: DAPPL (digital affinity profiling via proximity ligation, sequencing); 10 mM Tris-HCl pH 7.5, 50 mM NaCl, 1 mM DTT, 4% glycerol, room temperature, 30 min; GST-TFs on glutathione beads, 16-mer random dsDNA library, 0.1% formaldehyde crosslink after washing; high values mean tight binding
# FEV = target: T1, FEV (Homo sapiens, UniProt Q99581 1-238); details: protein: recombinant; tags: N-terminal GST; dsDNA, one strand shown
# T1 sequence: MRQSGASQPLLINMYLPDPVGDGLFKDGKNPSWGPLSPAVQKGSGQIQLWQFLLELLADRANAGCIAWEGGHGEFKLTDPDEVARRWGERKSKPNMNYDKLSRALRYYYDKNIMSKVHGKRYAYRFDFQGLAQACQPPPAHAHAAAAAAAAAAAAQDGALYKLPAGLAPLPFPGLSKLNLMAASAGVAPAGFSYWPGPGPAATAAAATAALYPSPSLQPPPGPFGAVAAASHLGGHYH
# Summary of the method: (§1)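 Pools were built from human transcription factors expressed in yeast as GST fusions, captured on glutathione beads and DNA-barcoded, along with a tag-only sample. Incubation with 200 nmole of a 16-mer random double-stranded DNA library lasted 30 min at room temperature in Tris/NaCl/DTT/glycerol buffer, and was followed by washing, 0.1% formaldehyde crosslinking, proximity ligation, PCR amplification and Illumina NextSeq500 sequencing. Binding signal is the quotient of each hexamer's read frequency for a factor and its frequency for the tag-only sample.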
# ETV5 = ETV5 (Homo sapiens, UniProt P41161 1-510); details: protein: recombinant; tags: N-terminal GST; dsDNA, one strand shown
# Summary of the method: as §1
# HSF1 = HSF1 (Homo sapiens, UniProt Q00613 1-529); details: protein: recombinant; tags: N-terminal GST; chain copies: 3; dsDNA, one strand shown
# Summary of the method: as §1
# SPIC = target: T2, SPIC (Homo sapiens, UniProt Q8N5J4 1-248); details: protein: recombinant; tags: N-terminal GST; dsDNA, one strand shown
# T2 sequence: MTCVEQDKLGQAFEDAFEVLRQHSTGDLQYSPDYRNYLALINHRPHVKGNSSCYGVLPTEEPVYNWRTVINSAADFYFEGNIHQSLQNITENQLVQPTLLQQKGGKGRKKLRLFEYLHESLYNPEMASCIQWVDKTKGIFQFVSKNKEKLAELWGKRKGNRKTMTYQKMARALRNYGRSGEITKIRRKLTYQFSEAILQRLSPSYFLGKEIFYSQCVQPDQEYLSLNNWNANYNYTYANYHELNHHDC
# Summary of the method: as §1
# ELF4 = ELF4 (Homo sapiens, UniProt Q99607 1-663); details: protein: recombinant; tags: N-terminal GST; dsDNA, one strand shown
# Summary of the method: as §1
# ELK4 = target: T3, ELK4 (Homo sapiens, UniProt P28324-2 1-405); details: protein: recombinant; tags: N-terminal GST; dsDNA, one strand shown
# T3 sequence: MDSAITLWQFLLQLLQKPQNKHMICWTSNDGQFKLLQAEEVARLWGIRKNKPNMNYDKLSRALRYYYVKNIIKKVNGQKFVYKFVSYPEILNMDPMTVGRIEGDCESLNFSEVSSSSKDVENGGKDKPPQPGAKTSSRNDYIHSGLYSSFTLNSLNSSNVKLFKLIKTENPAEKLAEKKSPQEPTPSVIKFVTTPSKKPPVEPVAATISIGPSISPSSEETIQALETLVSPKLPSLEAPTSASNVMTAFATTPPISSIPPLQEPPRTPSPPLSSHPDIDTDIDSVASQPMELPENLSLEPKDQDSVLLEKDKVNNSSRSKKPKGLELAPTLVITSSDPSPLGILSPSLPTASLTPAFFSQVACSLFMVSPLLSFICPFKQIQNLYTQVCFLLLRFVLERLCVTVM
# Summary of the method: as §1
# ETV2 = target: T4, ETV2 (Homo sapiens, UniProt O00321 1-342); details: protein: recombinant; tags: N-terminal GST; dsDNA, one strand shown
# T4 sequence: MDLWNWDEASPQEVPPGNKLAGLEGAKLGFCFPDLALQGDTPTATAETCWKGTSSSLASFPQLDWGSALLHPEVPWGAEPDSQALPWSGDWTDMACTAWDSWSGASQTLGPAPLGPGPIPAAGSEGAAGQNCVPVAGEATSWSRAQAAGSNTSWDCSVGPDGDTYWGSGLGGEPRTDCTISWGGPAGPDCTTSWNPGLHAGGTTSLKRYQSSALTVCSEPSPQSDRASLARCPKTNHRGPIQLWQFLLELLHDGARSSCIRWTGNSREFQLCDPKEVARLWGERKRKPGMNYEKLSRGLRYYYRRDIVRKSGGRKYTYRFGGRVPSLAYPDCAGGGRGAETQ
# Summary of the method: as §1
# ELF3 = target: T5, ELF3 (Homo sapiens, UniProt P78545 1-371); details: protein: recombinant; tags: N-terminal GST; dsDNA, one strand shown
# T5 sequence: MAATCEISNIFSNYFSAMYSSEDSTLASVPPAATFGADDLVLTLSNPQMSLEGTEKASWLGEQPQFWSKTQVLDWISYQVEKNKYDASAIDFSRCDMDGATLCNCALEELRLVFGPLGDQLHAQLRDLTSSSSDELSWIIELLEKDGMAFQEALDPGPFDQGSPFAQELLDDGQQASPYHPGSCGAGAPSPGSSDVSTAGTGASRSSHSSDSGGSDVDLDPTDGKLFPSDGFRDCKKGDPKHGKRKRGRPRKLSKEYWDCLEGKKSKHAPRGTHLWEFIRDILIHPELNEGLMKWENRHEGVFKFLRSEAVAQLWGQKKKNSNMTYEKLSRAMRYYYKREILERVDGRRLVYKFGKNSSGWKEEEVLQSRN
# Summary of the method: as §1
# CRX = CRX (Homo sapiens, UniProt O43186 1-299); details: protein: recombinant; tags: N-terminal GST; dsDNA, one strand shown
# Summary of the method: as §1
# ETV1 = ETV1 (Homo sapiens, UniProt P50549 1-477); details: protein: recombinant; tags: N-terminal GST; dsDNA, one strand shown
# Summary of the method: as §1
# ELF4, sequence (Q99607 whole entry): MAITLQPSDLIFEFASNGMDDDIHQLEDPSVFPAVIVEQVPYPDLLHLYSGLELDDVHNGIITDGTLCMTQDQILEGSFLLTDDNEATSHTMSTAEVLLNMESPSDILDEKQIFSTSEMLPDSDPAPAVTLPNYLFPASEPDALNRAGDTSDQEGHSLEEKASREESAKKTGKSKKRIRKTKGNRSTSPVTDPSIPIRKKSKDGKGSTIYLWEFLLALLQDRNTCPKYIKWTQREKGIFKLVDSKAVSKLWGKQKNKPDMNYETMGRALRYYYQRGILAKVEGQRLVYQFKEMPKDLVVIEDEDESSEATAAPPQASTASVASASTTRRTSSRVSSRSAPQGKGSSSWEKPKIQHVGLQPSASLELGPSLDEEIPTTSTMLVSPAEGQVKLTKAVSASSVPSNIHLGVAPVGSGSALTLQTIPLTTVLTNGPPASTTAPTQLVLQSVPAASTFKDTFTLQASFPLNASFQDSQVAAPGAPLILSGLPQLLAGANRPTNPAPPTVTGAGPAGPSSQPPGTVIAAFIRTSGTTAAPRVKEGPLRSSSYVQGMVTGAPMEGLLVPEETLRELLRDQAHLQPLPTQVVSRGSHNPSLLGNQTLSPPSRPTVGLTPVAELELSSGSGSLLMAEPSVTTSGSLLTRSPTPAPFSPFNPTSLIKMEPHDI
# HSF1, sequence (Q00613 whole entry): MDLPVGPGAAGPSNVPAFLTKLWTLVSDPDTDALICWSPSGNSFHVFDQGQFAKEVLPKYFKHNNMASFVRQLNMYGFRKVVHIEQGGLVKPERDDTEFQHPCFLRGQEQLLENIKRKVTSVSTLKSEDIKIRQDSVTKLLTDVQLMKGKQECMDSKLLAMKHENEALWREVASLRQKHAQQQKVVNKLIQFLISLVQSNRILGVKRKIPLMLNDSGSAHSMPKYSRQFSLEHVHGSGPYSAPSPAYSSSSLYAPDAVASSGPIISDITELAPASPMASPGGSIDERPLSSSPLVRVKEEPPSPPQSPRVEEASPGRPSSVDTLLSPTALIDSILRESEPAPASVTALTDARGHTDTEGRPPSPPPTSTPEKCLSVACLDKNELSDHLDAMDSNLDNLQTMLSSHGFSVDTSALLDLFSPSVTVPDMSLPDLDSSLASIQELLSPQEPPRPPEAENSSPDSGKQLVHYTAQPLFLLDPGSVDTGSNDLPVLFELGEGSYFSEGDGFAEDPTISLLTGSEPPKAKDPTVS
# CRX, sequence (O43186 whole entry): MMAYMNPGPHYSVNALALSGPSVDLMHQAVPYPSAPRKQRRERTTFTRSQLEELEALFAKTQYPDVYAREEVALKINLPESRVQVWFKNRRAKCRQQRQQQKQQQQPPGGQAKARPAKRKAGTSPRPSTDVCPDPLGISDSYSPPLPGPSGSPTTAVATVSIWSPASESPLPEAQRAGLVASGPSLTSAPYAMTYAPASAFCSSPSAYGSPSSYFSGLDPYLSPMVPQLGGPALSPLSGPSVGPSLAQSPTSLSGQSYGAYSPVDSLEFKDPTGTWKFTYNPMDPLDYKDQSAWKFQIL
# ETV5, sequence (P41161 whole entry): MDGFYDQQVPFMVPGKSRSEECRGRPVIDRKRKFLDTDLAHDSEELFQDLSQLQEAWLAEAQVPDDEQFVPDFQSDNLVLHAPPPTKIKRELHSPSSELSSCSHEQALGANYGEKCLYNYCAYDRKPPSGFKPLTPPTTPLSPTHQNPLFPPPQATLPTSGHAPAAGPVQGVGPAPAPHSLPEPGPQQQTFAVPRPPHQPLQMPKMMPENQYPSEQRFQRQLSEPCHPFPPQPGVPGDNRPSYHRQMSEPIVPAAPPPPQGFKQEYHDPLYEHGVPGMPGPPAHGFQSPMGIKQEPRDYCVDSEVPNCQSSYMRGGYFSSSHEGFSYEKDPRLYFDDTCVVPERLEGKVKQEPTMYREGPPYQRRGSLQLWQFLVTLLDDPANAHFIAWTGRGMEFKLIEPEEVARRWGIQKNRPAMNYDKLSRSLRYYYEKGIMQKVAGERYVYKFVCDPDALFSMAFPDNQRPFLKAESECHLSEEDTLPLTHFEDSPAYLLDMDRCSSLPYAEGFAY
# ETV1, sequence (P50549 whole entry): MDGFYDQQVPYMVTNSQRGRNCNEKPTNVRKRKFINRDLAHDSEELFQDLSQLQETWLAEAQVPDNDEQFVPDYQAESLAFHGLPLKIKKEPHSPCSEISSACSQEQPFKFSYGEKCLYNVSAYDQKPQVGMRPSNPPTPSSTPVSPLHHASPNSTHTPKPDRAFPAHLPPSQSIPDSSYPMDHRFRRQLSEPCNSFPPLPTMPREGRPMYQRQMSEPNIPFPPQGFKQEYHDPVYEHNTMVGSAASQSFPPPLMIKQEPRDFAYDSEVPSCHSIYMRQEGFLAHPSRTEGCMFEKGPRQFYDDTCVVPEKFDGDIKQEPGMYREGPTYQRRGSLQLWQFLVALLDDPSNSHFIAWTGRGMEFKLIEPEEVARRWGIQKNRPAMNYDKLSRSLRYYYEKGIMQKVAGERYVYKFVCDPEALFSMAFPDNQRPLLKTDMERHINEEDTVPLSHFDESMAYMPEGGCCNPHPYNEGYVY
sequence,measurement,setting,value
GTTACT,binding signal,FEV,"1.17 fold enrichment (6-mer frequency, TF over GST control)"
same,binding signal,ETV5,"1.28 fold enrichment (6-mer frequency, TF over GST control)"
same,binding signal,HSF1,"1.03 fold enrichment (6-mer frequency, TF over GST control)"
same,binding signal,SPIC,"1.31 fold enrichment (6-mer frequency, TF over GST control)"
same,binding signal,ELF4,"1.18 fold enrichment (6-mer frequency, TF over GST control)"
same,binding signal,ELK4,"1.09 fold enrichment (6-mer frequency, TF over GST control)"
same,binding signal,ETV2,"1.19 fold enrichment (6-mer frequency, TF over GST control)"
same,binding signal,ELF3,"1.4 fold enrichment (6-mer frequency, TF over GST control)"
same,binding signal,CRX,"1.03 fold enrichment (6-mer frequency, TF over GST control)"
same,binding signal,ETV1,"1.17 fold enrichment (6-mer frequency, TF over GST control)"

# From PMC7862700, “An all-to-all approach to the identification of sequence-specific readers for epigenetic DNA modifications on cytosine”
